The values that follow come from PubChem BioAssay (Tox21).

Where “and” joins values, the source holds several entries; their conditions need not be identical. Identical values can stand only once. Inconclusive results are not listed. A call without a number means that no potency is given here. Some structures have more than one record in an assay (separate samples or runs), and their calls can disagree. Calls of active or inactive are those of the source. Calls come from the whole dose curve.
Potency is the fitted concentration of half-maximal effect.

The assay in a line: Nuclear factor erythroid 2-related factor 2/antioxidant responsive element (Nrf2/ARE) small molecule agonists: luciferase reporter gene qHTS assay in human keratinocytes (AID 1919969). Note: nearly all actives have a fitted effect of over 35% in size. To be noted: KeratinoSens HaCaT ARE-luciferase, luminescence, 24 h; series mostly up to 92.4 µM; activity, positive = activation: at the top concentration. The source says: National Center for Advancing Translational Sciences [NCATS]
Division of Preclinical Innovation [DPI]
U.S. Environmental Protection Agency [EPA]
National Institutes of Environmental Health Sciences [NIEHS]
National Toxicology Program [NTP]
U.S. Food and Drug Administration [FDA]
Oxidative stress has been implicated in the pathogenesis of a variety of diseases ranging from cancer to neurodegeneration. The antioxidant response element (ARE) signaling pathway plays an important role in the amelioration of oxidative stress. The KeratinoSens (Givaudan, Switzerland) is an in vitro test method which quantifies luciferase induction as a measure of activation of Keap1-Nrf2-antioxidationt/electrophile response element (ARE) dependant pathway in HaCaT human keratinocytes stably transfected with a selectable plasmid. The KeratinoSens assay is a cell-based assay with a reporter cell line to detect potential skin sensitizers by their ability to induce the Nrf2/ARE-response. The activation of the report gene under culture conditions can be detected by ONE-Glo Luciferase Assay System (Promega, Madison, WI). This cell line has been used to screen the Tox21 10K compound library to identify agonists that induce oxidative stress. The cytotoxicity of the Tox21 compound library against the KS-ARE cell line was tested in parallel by measuring the cell viability using CellTiter- Fluor assay system (Promega, Madison, WI) in the same wells.
HaCaT derived cell line KeratinoSens were dispensed at 1,500 cells/5uL/well in 1536-well white wall/solid bottom plates using a Multidrop Combi (ThermoFisher Scientific, Waltham, MA) dispenser. After the assay plates were incubated at 37 C/5% CO2 for 5 h, 23 nL of compounds dissolved in DMSO, positive controls or DMSO only was transferred to the assay plate by a pintool workstation (Kalypsys, San Diego, CA). The plates were incubated at 37 C/5% CO2 for 23 h, followed by addition of 1uL/well of CellTiter-Fluor reagent into the assay plates using a Flying Reagent Dispenser (Aurora Discovery, San Diego, CA) for cell viability readout that measures cytotoxicity. After 1 h incubation at 37 C/5% CO2 the fluorescence intensity was measured using a ViewLux (PerkinElmer, Shelton, CT) plate reader. Then 4uL/well of One-Glo were added using a Flying Reagent Dispenser. After the plates were incubated at room temperature for 30 min, the luminescence intensity in the assay plates was measured using ViewLux plate reader.
On the technique in general: Reporter assays use an easily measured gene product as a stand-in for the process of interest.
As for `Nc1nc(N)nc(Cl)n1`, the “activity, positive = activation” value is 5.5% (inactive).

On to `COP(=S)(OC)Oc1cc(Cl)c(Cl)cc1Cl`, for which the Potency is 68.1 µM (active).

In the case of `CCC(CC)Nc1c([N+](=O)[O-])cc(C)c(C)c1[N+](=O)[O-]`, the Potency is 17.5 µM (active) and 48.5 µM (active).

`OCC(Cl)CCl` (stereo not given): the “activity, positive = activation” value was 0.955% (inactive).

`Cc1cc(-c2cc(C)c(N)c(C)c2)cc(C)c1N`: the Potency entry was “inactive”.

In the case of `CC(Br)C(=O)O` (stereo not given), the Potency result was “inactive”.

In the case of `C=CC(=O)OCCO`, the “activity, positive = activation” value is 17.9% (inactive).

As for `ClC(Cl)c1ccccc1`, the Potency entry is “inactive”.

Take `C=CCN=C=S`: the “activity, positive = activation” value was -4.64% (inactive).

With `O=C(Cl)C(Cl)Cl`, the “activity, positive = activation” value is -2.2% (inactive).

For the compound `O=c1ccc(=O)[nH][nH]1`, the Potency entry was “inactive”.

In the case of `CCSC(=O)N1CCCCCC1`, the Potency was 37.5 µM (active) and inactive.

On to `N#CCNCC#N`, for which the “activity, positive = activation” value is -3.79% (inactive).

As for `NCC(O)c1ccc(O)cc1` (stereo not given), the Potency result is “inactive”.

For the compound `O=[N+]([O-])c1ccc(Cl)cc1`, the Potency entry was “inactive”.

In the case of `CC(C)C(C)(N)C#N` (stereo not given), the “activity, positive = activation” value was -4.08% (inactive).

Regarding `CNC(C)(C)Cc1ccccc1`, the “activity, positive = activation” value was 1.78% [at 42.5 µM] (inactive).

For `Cn1cc[n+](C)c1` (tested in a mixture with another compound), the “activity, positive = activation” value was 4.8% (inactive).

On to `Nc1ccc(Oc2ccc(N)cc2)cc1`, for which the Potency result is “inactive”.

`ClC1=C(Cl)[C@]2(Cl)[C@@H]3[C@@H](Cl)[C@@H](Cl)C[C@@H]3[C@@]1(Cl)C2(Cl)Cl`: the “activity, positive = activation” value was -10.1% (inactive).

`CCCCCCC#N`: the “activity, positive = activation” value is 0.339% (inactive).

As to `c1ccc2c(c1)CCCC2`, the Potency result was “inactive”.

As for `CC(=O)C1CCOC1=O` (stereo not given), the Potency entry is “inactive”.

Regarding `CCOCN(C(=O)CCl)c1c(C)cccc1CC`, the Potency was 25.8 µM (active) and 68.6 µM (active).

As to `CCCCCCCCCCCCCl`, the Potency result was “inactive”.

Consider `CC(C)CON=O`, for which the Potency result was “inactive”.

Regarding `O=C(O)CF`, the Potency entry was “inactive”.

Take `Clc1ccc(C(Cl)(Cl)Cl)cc1`: the Potency entry is “inactive”.

For `CCCC[n+]1cccc(C)c1`, the Potency entry is “inactive”.

For the compound `Clc1nc(Cl)nc(Cl)n1`, the “activity, positive = activation” value was 4.31% (inactive).

For `O=[N+]([O-])c1ccc([As](=O)(O)O)cc1`, the Potency entry was “inactive”.

With `CC(C)CC(C)(c1ccc(O)cc1)c1ccc(O)cc1`, the “activity, positive = activation” value was -42.9% (inactive).

With `Cl[C@H]1OCCO[C@@H]1Cl`, the Potency result was “inactive”.

As for `Cc1cccc(C#N)c1`, the “activity, positive = activation” value was -8.95% (inactive).

`CC(C)(O)C#N`: the Potency entry was “inactive”.

With `CN1C(=O)CCS(=O)(=O)C1c1ccc(Cl)cc1` (stereo not given), the Potency result was “inactive”.

Consider `CCOc1nc(F)cc2nc(S(=O)(=O)Nc3c(Cl)cccc3Cl)nn12`, for which the “activity, positive = activation” value is -2.01% (inactive).

Take `Oc1ccc(Cl)cc1Cl`: the Potency entry is “inactive”.

Turning to `COc1cc(-c2ccc(N)c(OC)c2)ccc1N`, the Potency result is “inactive”.

In the case of `O=C(O)Cc1ccccc1`, the “activity, positive = activation” value is 0.803% [at 42.5 µM] (inactive).
